The list is not random: actives were taken first. Their share in the collection is about 12%.
BAZ2B inh: blocks human BAZ2B. Potency, µM (top dose mostly 114 µM), for inactives: at the top dose activity change, negative = inhibition, usual class: inhibitors. AlphaScreen BAZ2B-H3K14Ac peptide displacement. AID 504333. Q9UIF8. hit rate 4.4% among 360,000; also: % is scaled to controls: 0 for no effect and ±100 for the full control effect; nearly all actives have a fitted effect of over 60% in size
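Inhibition is scored as reduced AlphaScreen emission. The BAZ2B/b-H3(5-23)K14Ac complex (50 nM each) in PBS pH 7.4, 0.01% Tween-20 meets compound (up to 110 uM) for 30 min at RT before bead addition.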
G9a inh: G9a (human) methyltransferase inhibition; AID 504332; G9a H3K9 monomethylation, AlphaScreen, 2 h; hit rate 8.8% among 350,000; Q96KQ7; Potency, µM (top dose mostly 102 µM), for inactives: at the highest dose activity, negative = inhibition, hits mostly inhibitors; also: % is scaled to controls: 0 for no effect and ±100 for the full control effect; nearly all actives have a fitted effect of over 75% in size
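Methyltransferase reactions run at room temperature for 2 h (20 nM enzyme, 500 nM biotin-H3K9 peptide, 20 uM SAM) after a 15 min compound preincubation; product detected by AlphaScreen beads and anti-H3K9me1 antibody.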
JMJD2A Tudor inh: inhibitors of human JMJD2A Tudor domain. AlphaScreen JMJD2A-Tudor / H3K4me3 peptide binding. Potency, µM (titrated, usually from 114 µM), for the others: at the highest dose activity change, negative = inhibition, usual class: inhibitors. hit rate 4.4% among 390,000; also: % is scaled to controls: 0 for no effect and ±100 for the full control effect; nearly all actives have a fitted effect of over 50% in size
L3MBTL1 inh: blocks human L3MBTL1 | AID 485360 | AlphaScreen L3MBTL1–H3K9me1 peptide binding | hit rate 0.66% among 230,000 | Potency, µM (top dose mostly 57.1 µM), inactives show at the highest dose activity, negative = inhibition, most hits filed as inhibitors; also: % is scaled to controls: 0 for no effect and ±100 for the full control effect; nearly all actives have a fitted effect of over 60% in size
Target sequence (Q9Y468 whole entry, looked up): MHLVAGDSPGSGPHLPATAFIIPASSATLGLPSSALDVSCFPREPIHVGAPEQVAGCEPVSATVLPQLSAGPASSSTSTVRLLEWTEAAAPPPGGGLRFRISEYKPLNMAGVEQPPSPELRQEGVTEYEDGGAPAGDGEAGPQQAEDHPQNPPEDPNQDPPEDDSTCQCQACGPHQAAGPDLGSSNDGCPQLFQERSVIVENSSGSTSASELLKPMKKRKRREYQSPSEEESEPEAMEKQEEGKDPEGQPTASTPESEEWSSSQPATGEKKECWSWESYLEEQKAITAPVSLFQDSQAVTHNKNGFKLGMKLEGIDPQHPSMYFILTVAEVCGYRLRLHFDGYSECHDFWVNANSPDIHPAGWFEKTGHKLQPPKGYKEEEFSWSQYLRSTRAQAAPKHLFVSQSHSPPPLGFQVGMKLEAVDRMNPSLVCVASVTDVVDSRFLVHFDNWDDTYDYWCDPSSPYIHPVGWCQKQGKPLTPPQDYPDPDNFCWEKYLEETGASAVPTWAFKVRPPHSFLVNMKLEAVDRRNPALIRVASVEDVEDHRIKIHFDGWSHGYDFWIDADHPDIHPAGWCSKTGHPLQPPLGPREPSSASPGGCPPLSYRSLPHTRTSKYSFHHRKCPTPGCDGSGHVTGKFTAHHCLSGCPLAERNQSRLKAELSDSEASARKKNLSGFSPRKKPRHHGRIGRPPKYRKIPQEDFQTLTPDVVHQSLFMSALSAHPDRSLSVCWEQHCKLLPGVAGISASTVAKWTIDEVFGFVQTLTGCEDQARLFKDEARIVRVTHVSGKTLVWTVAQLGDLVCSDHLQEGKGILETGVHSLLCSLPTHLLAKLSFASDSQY
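L3MBTL1 50 nM + b-AHA-H3(1-15)K9me1 75 nM, 30 min RT; compound added, 30 min RT; streptavidin donor/Ni-chelate acceptor beads 10 ug/mL each final, 30 min RT dark; AlphaScreen read.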
Sfp inh: blocks B. subtilis Sfp PPTase activity; Q9F4F7; Biochemical Sfp PPTase activity, qHTS; Potency, µM, inactives show largest response in the series, negative = inhibition, usual class: inhibitors; hit rate 3.5% among 310,000;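 also: the enzyme is Sfp with the accession as filed and its product quenches rhodamine fluorescence; 0% = enzyme reaction without inhibitor and -100% = no enzyme wells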
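Fluorescence-quenching assay with 15 nM Sfp, 5 uM rhodamine-CoA and 12.5 uM BHQ-2-labelled ybbR peptide in pH 7.6 Hepes/MgCl2 buffer. Enzyme was pre-incubated with compound for 15 min at room temperature. Rate was taken from the 30-min fluorescence change (525/598 nm).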
HP1b binding inh: HP1-beta chromodomain-methylated histone interaction inhibition | P83916 | AlphaScreen HP1-beta / biotin-H3K9me3 peptide binding | Potency, µM (series often up to 114 µM), for inactives: at the highest dose activity change, negative = inhibition, hits mostly inhibitors | hit rate 0.56% among 390,000; also: nearly all actives have a fitted effect of over 70% in size
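AlphaScreen: HP1-beta (50 nM) preformed 30 min with biotin-H3(1-18)K9me3 peptide (50 nM) in PBS pH 7.4, 0.01% Tween-20. Compound added for 30 min at RT, then streptavidin donor/nickel chelate acceptor beads (10 ug/mL) for 30 min.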
Starred values were filed as active, the others as inactive; ? = inconclusive; / = no result shown; [ ] = remark or other dose. Calls follow the shape of the dose curve; as a rule, active = well fitted curve in the direction sought with a large enough effect; inconclusive = small, poorly fitted or top-dose-only effect, or another doubt; inactive = no such curve, though single readings can be large; an effect the other way counts as inactive or inconclusive. Potency is read from the fitted curve at half-maximal effect.

SMILES	BAZ2B inh	G9a inh	JMJD2A Tudor inh	L3MBTL1 inh	Sfp inh	HP1b binding inh
Cc1cc(C)nc(NC2=NCCN2C(=S)Nc2ccc(C)c(C)c2)n1	-12%	/	-7%	-5%	12%	14%
O=C(N/N=C/C(Br)=C\c1ccccc1)c1n[nH]c2c1CCC2	-4%	?	-23%	/	28µM*	6%
O=C(Cn1cc(C(F)(F)F)ccc1=O)N1CCc2ccccc21	/	/	-8%	4%	/	26%
C[C@H](CO)N1C[C@H](C)[C@@H](CN(C)C(=O)Nc2ccc(C(F)(F)F)cc2)Oc2ccc(NS(=O)(=O)c3ccccc3)cc2C1=O	/	/	-10%	4%	/	56%
COc1ccc(OCC(=O)N2CCN(C(=O)c3ccc(F)cc3)CC2)cc1	1%	67%	-11%	/	8%	37%
COc1ccc2nc3oc(C(=O)N4CCN(c5cccc(C(F)(F)F)c5)CC4)cc3cc2c1	6%	9%[59 µM]	-2%	-8%	?	25%
C=CCn1c(CNC(=O)c2ccco2)nnc1SCC(=O)N1c2ccccc2Sc2ccccc21	79µM*	?	-23%	/	2%	-5%
COc1ccc(/C=C2/CCC(CN3CCOCC3)C2=O)cc1 (stereo unspecified)	/	/	79µM*	/	/	?
c1ccc(-c2ncnc3ccccc23)cc1	/	/	-11%	/	/	29%
CCOc1cc(/C=N/N=C2/NC(=O)C(CC(=O)O)S2)ccc1OCc1ccc(Cl)cc1 (stereo unspecified)	56µM*	-24%	50µM*	?	3%	-24%
O=C(Oc1nsnc1N1CCOCC1)N(c1ccccc1)c1ccccc1	-35%	8%[2.33 µM]	-20%	-7%	11%	35%
CCS(=O)(=O)N1CCCC(C(=O)N2CCc3ccccc3C2)C1 (stereo unspecified)	-3%	25%[0.501 µM]	-4%	5%	9%	46%
O=C(CCCN1C(=O)/C(=C\c2ccccc2)SC1=S)Nc1ccc(O)cc1C(=O)O	35µM*	/	5%	/	9%	36%
COc1ccc(-c2sc3cc4c(cc3c2-c2ccc(OCCN3CCOCC3)cc2)OCO4)cc1	/	/	?	-4%	/	5%
COc1ccc(N=C2NC(=O)/C(=C\c3ccco3)S2)cc1	28µM*	?	?	/	?	?
NS(=O)(=O)c1cccc(Nc2nc3ccccc3nc2NS(=O)(=O)c2ccc(Cl)cc2)c1	/	/	-10%	4%	/	26%[57 µM]
CCC(=O)Nc1cccc(-c2nc3ccccc3c(=O)o2)c1	?	-44%[59 µM]	-1%	-3%	14%	37%
Nc1ccc2nc(SCc3ccccc3F)sc2c1	?	22µM*	25µM*	/	-22%	?
CCCC(=O)n1nc(-c2ccccc2)nc1SC	58%	1.1µM*	27%	10%	8%	120%
O=C(Cn1ccnc1)c1ccc(O)c(O)c1	56µM*	?	22µM*	?	/	15%
CN(C)CC1CC/C(=C\c2ccc(O)cc2)C1=O (stereo unspecified)	/	/	89µM*	/	/	?
COc1cc(C(=O)OCCc2c(C)nc3nc[nH]n3c2=O)cc(OC)c1OC	-20%	-22%	5%	/	12%	52%
O=C1NC(=Nc2ccccc2)/C(=C/c2ccco2)S1	50µM*	11µM*	-29%	-18%	22µM*	22%
CCOc1ccc(CN2CCNC(=O)C2CC(=O)NCc2cc(C)n(C)n2)cc1 (stereo unspecified)	-23%	40µM*	-17%	/	10%	58%
COc1cccc(/C=N/Nc2nccnc2Cl)c1O	14µM*	61%[12.7 µM]	40µM*	?	5%	21%
COc1ccc(OC)c(Nc2nc(NCc3ccco3)nc(N)c2[N+](=O)[O-])c1	-1%	/	-12%	/	-10%	3%
COc1ccc(CN2CCSCC2)c(OC)c1C	79µM*	10µM*	4µM*	-1%	-5%	?
Cc1nc2c(c(SCC(=O)Nc3ccccc3C(F)(F)F)n1)CCC2	-3%	7%[59 µM]	6%	/	/	41%
COc1ccc2[nH]c(C)c(C(=O)CN3CCc4cc(OC)c(OC)cc4C3)c2c1	4%	50µM*	-30%	-2%	16%	12%

Source: PubChem BioAssay (National Center for Advancing Translational Sciences (NCATS))
